PubChem BioAssay AID743126 (The Scripps Research Institute Molecular Screening Center, 2013)
The whole screen tested about 370,000 compounds, of which about 2,100 (0.57%) were called active. Only a selection was taken, and actives are over-represented in it overall. Unmarked numbers belong to inactive results.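 Rule for the calls: active = inhibition above mean plus 3 SD of compounds lying within the high and low control bounds (cut at about 19% in these data); inactive = the rest.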

The compounds below were run against Group 3 secretory phospholipase A2 (Homo sapiens) (UniProt Q9NZ20) (assay: HGIII-sPLA2 enzyme inhibition – biochemical, QFRET, BODIPY PC-A2 liposome substrate, primary screen (AID 743126;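 note: 0% = median of test compound wells and 100% = no enzyme DMSO wells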)). Details: QFRET BODIPY PC-A2 liposome hydrolysis, fluorescence; at 12.2 µM; hits give high values.
Group 3 secretory phospholipase A2 (Homo sapiens), sequence (Q9NZ20 whole entry, looked up): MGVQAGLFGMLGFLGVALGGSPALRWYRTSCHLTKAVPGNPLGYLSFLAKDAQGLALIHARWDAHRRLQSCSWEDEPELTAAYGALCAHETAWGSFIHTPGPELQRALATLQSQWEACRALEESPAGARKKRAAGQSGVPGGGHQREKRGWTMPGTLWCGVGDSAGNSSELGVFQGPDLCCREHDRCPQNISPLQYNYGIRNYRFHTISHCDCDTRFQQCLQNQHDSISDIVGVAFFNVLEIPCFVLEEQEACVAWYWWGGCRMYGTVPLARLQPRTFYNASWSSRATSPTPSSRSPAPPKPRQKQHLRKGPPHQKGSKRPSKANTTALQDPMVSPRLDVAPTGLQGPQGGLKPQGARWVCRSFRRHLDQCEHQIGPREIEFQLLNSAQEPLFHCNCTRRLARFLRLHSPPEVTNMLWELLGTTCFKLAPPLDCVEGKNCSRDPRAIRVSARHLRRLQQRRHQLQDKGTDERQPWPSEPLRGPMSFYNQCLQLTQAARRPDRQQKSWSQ

Compound	inhibition
CCOc1ccc(Oc2c(Cl)cnn(-c3ccc(C)cc3)c2=O)cc1	8.12%
COc1ccc(C(=O)CSc2nnc(-c3cnccn3)n2-c2ccc(C)cc2)cc1	-19.7%
CCOC(=O)[C@]12CCCC=C1N(Cc1ccc(OC)cc1)C(=O)[C@@H]2CC(=O)NCc1cccs1	-4.75%
Cc1cc(=O)[nH]c(SCC(=O)Nc2ccc(F)cc2F)n1	-0.22%
CCN(CC)C(=O)CC[C@H]1CC[C@]2(CCCN(Cc3ccc(Cl)cc3)C2)O1	6.37%
Cc1ccc(NC(=S)NNC(=O)CSc2nnc(SCc3ccccc3Cl)s2)cc1	19.7% (active)
Cc1nn(C)c(C(=O)NNC(=S)NC2CCCCC2)c1Cl	4.69%
O=C(NNC(=S)NC1CCCCC1)c1ccccc1Cl	20.1% (active)
CN(C)Cc1cn(-c2ccc(-c3noc4c3C(=O)N(CC(=O)N3CCOCC3)CC4)cc2)nn1	1.51%
N#Cc1ccc(OC[C@@H](O)CN2CCC(C(O)(c3ccccc3)c3ccccc3)CC2)c(F)c1	-15.8%
CC(Sc1nncn1C)C(=O)Nc1ccccc1-c1ccccc1 (configuration not stated)	1.14%
Cc1cc(C)n(-c2nc(C(F)(F)F)nc3ccccc23)n1	1.7%
C=CCN1C(=O)[C@@H](CC(=O)N2CCN(C(=O)c3ccco3)CC2)[C@]2(C(=O)OC)CCCCC=C12	13.7%
Cc1ccc(CN2CCCCC(NC(=O)C3CCCCC3)C2=O)cc1 (configuration not stated)	2.08%
Cc1cc(C)nc(NC(=S)N2CCN(c3ccc(C(F)(F)F)cn3)CC2)c1	11.2%
CCN(CC)C(=O)CSc1nc2ccccc2n1CC(=O)N1CCN(c2ccccc2OC)CC1	0.24%
O=C(CNS(=O)(=O)c1ccccc1F)N1CCN(c2ccccn2)CC1	5.26%
O=C(NC1CCC1)c1ccc(C#CC2CC2)cn1	8.79%
COc1ccc(-n2c(SCC(=O)NC3CCCC3)nnc2-c2ccncc2)cc1	12.7%

Compound	inhibition
COc1ccc(-n2c(COc3ccc(C)cc3)nnc2SCC(=O)Nc2ccc(Oc3ccccc3)cc2)cc1	-8.43%
S=C(NNC(=S)NC1CC2CCC1C2)NC1CC2C=CC1C2 (configuration not stated)	19.5% (active)
O=C(NC(=S)Nc1ncccn1)c1ccccc1Br	20.2% (active)
O=C(CSc1nnc(-c2cccs2)n1Cc1ccco1)c1ccc2c(c1)OCO2	-35.9%
CC(Oc1ccc(Cl)cc1)C(=O)Nc1ncccn1 (configuration not stated)	1.61%
CCOC(=O)C1CCN(C(=O)C(C)(C)NC(=O)Nc2ccccc2Cl)CC1	0.81%
C/C(=N\NC(=S)Nc1ccc(C)cc1)c1cc2ccccc2o1	23.9% (active)
C=CCn1c(SCc2ccccc2)nc2c1c(=O)[nH]c(=O)n2C	-4.25%
O=C(NN1C(=O)C2CCCCC2C1=O)c1ccco1 (configuration not stated)	-6.36%
NC[C@H](Cc1ccccc1)NCCc1cc(C(F)(F)F)cc(C(F)(F)F)c1	21.8% (active)
O=C(Cc1c(Cl)cccc1Cl)NC1CC1	2.07%
CCN(CC(=O)NCCc1ccccc1)S(=O)(=O)c1ccccc1	0.93%
Cc1c(C(=O)N/N=C/c2ccccc2)[nH]c2c([N+](=O)[O-])cccc12	21.8% (active)
O=C(N/N=C/c1cc(Cl)cc([N+](=O)[O-])c1O)C(O)(c1ccccc1)c1ccccc1	21.2% (active)
CCCCNC(=O)C[C@H]1C[C@@]2(C(=O)OC)C(=C[C@H](COCc3ccccc3)O[C@@H]2C)N(Cc2ccc(Cl)cc2Cl)C1=O	-3.1%
Nc1[nH]c(/C=C2/CCCCC2n2[nH]c(=O)n(-c3ccccc3)c2=O)c(Cc2ccccc2)[n+]1Cc1ccccc1 (configuration not stated)	-5.57%
O=C(NNC(=S)NCCCN1CCOCC1)c1ccncc1	-1.42%
O=C(c1ccccc1)c1ccc(-c2ccccc2C(=O)NC2CCCCN(Cc3ccc(Cl)cc3)C2=O)cc1 (configuration not stated)	-1.89%
